Source: PubChem
Only some compounds are listed: those with a hit (about 1.5% of all), similar ones and a draw of the others.
eLon inh: inhibits E. coli Lon protease; P0A9M0; purified E. coli Lon protease, fluorescence polarization; inhibition, % at 7.94 µM; 360,000 tested, 0.42% active; AID 602123; in the data active = inhibition above about 13%, passing the limit was not always enough;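 note: 0% = enzyme with probe and DMSO and 100% = no enzyme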
MEX-5 binding: C. elegans MEX-5 TCR-2 RNA binding activity; MEX-5/FITC-TCR2 RNA binding, fluorescence polarization; active compounds read low; activity score (negative = inhibition of binding), % at 10 µM; 300,000 tested, 0.38% active; AID 1832;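 active = inhibition past about -25% in most replicates, and total fluorescence under double the plate's negative control median, limit read from the data; inconclusive = replicates evenly split on the limit, or fluorescence at least double controls; inactive = too little inhibition in most replicates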;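 note: 0% = DMSO and -100% = 5 µM competing unlabeled TCR2 RNA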
MCL1-BIM inh: inhibitors of human MCL1 binding to BIM-BH3 peptide | GST-MCL1 / FITC-Bim-BH3 fluorescence polarization | 320,000 tested, 0.68% active | Q07820 | inhibition, % at 10.9 µM;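 active = inhibition above the mean inhibition of all tested compounds plus 3 SD, set per campaign, cut at about 40% in these data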;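 note: 0% = DMSO wells and 100% = unlabeled Bim-BH3 peptide control; higher means more loss of mP so more displacement of Bim peptide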
Target sequence (Q07820 whole entry, looked up): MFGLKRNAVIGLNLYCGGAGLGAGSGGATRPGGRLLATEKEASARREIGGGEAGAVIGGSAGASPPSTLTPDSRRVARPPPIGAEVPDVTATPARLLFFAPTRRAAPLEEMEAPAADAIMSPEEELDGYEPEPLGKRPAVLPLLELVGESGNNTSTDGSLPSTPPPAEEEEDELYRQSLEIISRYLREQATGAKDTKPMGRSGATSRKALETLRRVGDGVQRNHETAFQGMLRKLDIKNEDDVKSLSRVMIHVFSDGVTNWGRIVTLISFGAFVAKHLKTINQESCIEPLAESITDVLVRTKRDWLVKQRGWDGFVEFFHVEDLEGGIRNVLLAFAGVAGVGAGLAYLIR
EBV gp42 inh: blocks Epstein-Barr virus glycoprotein 42 binding; 220,000 tested, 0.42% active; inhibition, % (tested at 21.74 µM); Fluorescence polarization binding assay, mP read-out; Q1HVG2; in the data active = inhibition above about 50%
GLD-1 RNA inh: GLD-1-TGE RNA interaction inhibition (C. elegans) | purified GLD-1 + fluorescein TGE RNA, fluorescence polarization | AID 2280 | 320,000 tested, 0.44% active | inhibition, % at 5.96 µM;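 active = percent inhibition above a per-plate cutoff, the plate mean of test compounds plus 3 SD, cut at about 30% in these data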;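 note: 0% = DMSO wells with GLD-1 and probe and 100% = wells lacking GLD-1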
BCLXL inh: blocks human Bcl-xL binding to Bim BH3 peptide. 320,000 tested, 0.7% active. inhibition, % at 10.9 µM. Q07817. AID 2129. GST-Bcl-xL / FITC-Bim BH3 peptide fluorescence polarization;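 active = inhibition above the mean of all tested compounds plus 3 SD, cutoff set per campaign, cut at about 30% in these data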;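 note: 0% = DMSO wells and 100% = unlabeled Bim-BH3 peptide competitor; inhibitors lower millipolarization by displacing the labeled peptide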
Target sequence (Q07817 whole entry, looked up): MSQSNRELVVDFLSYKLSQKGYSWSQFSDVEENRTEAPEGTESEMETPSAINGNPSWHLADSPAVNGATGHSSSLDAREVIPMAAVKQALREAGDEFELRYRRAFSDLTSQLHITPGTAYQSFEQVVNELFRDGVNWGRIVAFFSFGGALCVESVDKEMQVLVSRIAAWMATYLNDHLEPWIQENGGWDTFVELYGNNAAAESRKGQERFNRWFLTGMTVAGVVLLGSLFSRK
Bcl-xL conf: counter-screen for MCL1 inhibitors: confirmation of human Bcl-xL inhibitors; shares compounds with MCL1-BIM inh; GST-Bcl-xL / FITC-Bim BH3 peptide FP binding; inhibition, % at 10.9 µM; 1,700 tested, 54% active; AID 2166;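 active = inhibition above a cutoff equal to the mean inhibition of all tested compounds plus 3 SD, cut at about 30% in these data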;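 note: 0% = DMSO wells and 100% = unlabeled Bim BH3 control peptide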
MCL1 inh confirm: MCL1-BIM-BH3 interaction inhibition, confirmation; shares compounds with MCL1-BIM inh; GST-MCL1 / FITC-Bim-BH3 fluorescence polarization; inhibition, % at 10.9 µM; 1,700 tested, 61% active;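 active = inhibition above the average of all tested compounds plus 3 SD, cut at about 40% in these data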;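 note: 0% = DMSO wells and 100% = unlabeled Bim-BH3 control peptide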
An asterisk follows results filed as active; u = inconclusive; x = no result shown; + = active, no number.

SMILES	eLon inh	MEX-5 binding	MCL1-BIM inh	EBV gp42 inh	GLD-1 RNA inh	BCLXL inh	Bcl-xL conf	MCL1 inh confirm
Cc1ccc2nc(-c3ccc(-c4cccc(Cl)c4)cc3)c(NCc3ccccc3)n2c1	-4	4	78*	x	1	50*	24	19
CCC1(C)Cc2c(sc3nc(SC)[nH]c(=S)c23)CO1 (configuration not stated)	x	-9	57*	x	32*	50*	22	25
Cc1ccc([N+](=O)[O-])cc1S(=O)(=O)Nc1ccc(C(=O)N2CCN(C(=O)c3ccco3)CC2)cc1	-6	x	1	x	7	2	x	x
CC(=O)Nc1ccc(-c2csc(NC(=O)Cc3cccc(F)c3)n2)cc1	9	-3	-7	x	-1	-1	x	x
COC(=O)CCCC1=CC2=CC(=O)C(C)(OC(=O)c3cccs3)C(=O)C2=CO1 (configuration not stated)	x	-49*	122*	x	93*	105*	53*	69*
CC1(OC(=O)c2ccc(Cl)nc2)C(=O)C=C2C=C(C3CC3)OC=C2C1=O (configuration not stated)	x	-50*	87*	x	76*	74*	83*	122*
COC(=O)c1cnc(N2CCCN(S(=O)(=O)c3ccc(C(F)(F)F)cc3)CC2)nc1C(F)(F)F	0	-1	0	-9	4	-4	x	x
O=C(O)c1cccc(-n2cccc2/C=C/[N+](=O)[O-])c1	-11	-36*	72*	2	20	44*	41*	58*
COc1ccccc1-c1cnc(C(O)c2ccc(Cl)c(Cl)c2)[nH]1 (configuration not stated)	4	x	x	x	x	x	x	x
O=C(CSc1ccccn1)Nc1ccc2c(c1)C(=O)c1ccccc1C2=O	2	-2	55*	52*	4	14	29	60*
C#CCOCCOCCOCCNc1nc(N2CCN(C(=O)Cn3cc(CCO)nn3)CC2)nc(N2CCN(C(=O)[C@H](Cc3ccc(O)cc3)n3cc(CCO)nn3)CC2)n1	-2	x	x	x	x	x	x	x
CCOC(=O)c1ccc2c(c1)C1C=CCC1C(C(=O)O)N2 (configuration not stated)	x	x	113*	84*	23	64*	54*	97*
Cc1[nH]nc2c1C(c1ccc(F)cc1)C(C#N)=C(N)O2 (configuration not stated)	-19	-1	6	-11	-1	-3	x	x
CC(C)C[C@H]1C(=O)N2CCC[C@H]2[C@]2(O)O[C@](NC(=O)C3C=C4c5cccc6[nH]c(Br)c(c56)C[C@H]4N(C)C3)(C(C)C)C(=O)N12 (some centres not stated)	56	2	115*	x	92*	100*	16	19
O=C1c2cccc3c([N+](=O)[O-])ccc(c23)C(=O)N1O	43	-13	48*	x	15	57*	43*	58*
CCOC(=O)C1Nc2c(F)cc(C)cc2C2C=CCC12 (configuration not stated)	x	-4	36	x	-6	14	x	x
O=C1c2cccc3c([N+](=O)[O-])ccc(c23)C(=O)N1c1ccc(Cl)cn1	65*	-15	139*	80*	103*	120*	82*	105*
COc1ccc(C2=Nn3c(nnc3-c3ccccc3F)SC2)cc1OCC1CC1	3	x	x	x	2	x	x	x
Cn1cc(-c2ccccc2C(N)=O)c(=O)c2cc(Cl)ccc21	-2	-2	1	-11	2	5	x	x
COc1ccc(OC)c(NCCN2C(=O)c3ccccc3C2=O)c1	-1	x	x	x	x	x	x	x
CC1(C)CC(=O)C2=C(C1)OC(N)=C(C#N)C2c1ccc(OC(=O)N2CCOCC2)cc1 (configuration not stated)	-3	1	-5	-8	5	0	x	x
Cc1c(-c2ccc(O)cc2)nc2nc(-c3ccccc3)c(-c3ccccc3)nn12	x	7	112*	2	22	118*	44*	54*
CCCCCC#CCC#CCC#CCC#CCCCC(=O)O	x	-22	96*	37	11	25	15	86*
S=c1[nH]nc(-c2ccccn2)n1/N=C/c1ccccc1	-13	-1	-13	-30	1	-11	x	x
CC(=O)OCCNc1cc(N2CCN(C)CC2)c2noc3c2c1C(=O)c1ccccc1-3	-3	x	x	12	x	x	x	x
SMILES	eLon inh	MEX-5 binding	MCL1-BIM inh	EBV gp42 inh	GLD-1 RNA inh	BCLXL inh	Bcl-xL conf	MCL1 inh confirm
Clc1ccc(CN2CC[C@H]3C=CCc4cccc(c43)C2)cc1	-3	x	0	x	1	4	x	x
CCCCC1=CC2=CC(=O)C(C)(OC(=O)CCC(=O)OC)C(=O)C2=CO1 (configuration not stated)	x	-27*	62*	x	54*	42*	16	51*
C/C(=N\Nc1ncnc2sc(C)c(C)c12)c1ccccn1	-25	u	101*	x	25	101*	+	+
O=C(CNC(=O)C1CCCCC1)NNC(=O)c1ccccc1Br	4	0	2	x	-3	-3	x	x
O=C(N/N=C/c1cc(Cl)cc(Cl)c1O)c1ccncc1	-70	0	56*	57*	67*	72*	67*	67*
Oc1ccc(/C=N/n2c(COc3ccccc3)n[nH]c2=S)cc1O	-5	-11	44*	x	-10	11	20	31
COc1ccc(NC(=O)c2c3c(nc4ccccc24)CCC3)cc1S(=O)(=O)N1CCOCC1	-1	-7	50*	37	4	10	15	45*
O=C1CCCC2=C1C(c1cccs1)Nc1ccc3ncccc3c12 (configuration not stated)	-12	-1	13	-11	4	5	x	x
CC(=O)c1ccc(OCc2cc(C(=O)N(C)CCOc3ccc(C)cc3)no2)cc1	1	2	9	x	-3	3	x	x
Cc1ccc(OCC(=O)c2c(N)n(C)c(=O)n(C)c2=O)c([N+](=O)[O-])n1	5	x	72*	x	14	36*	23	59*
CC(C)c1ccc[n+](-c2nc([O-])sc2C=O)c1	7	-4	3	-7	3	8	x	x
Cc1ccc(C2=NN(C(=O)CCl)C(c3ccco3)C2)o1 (configuration not stated)	-4	1	x	x	x	x	x	x
OC[C@@H]1CN(Cc2ccccc2)C[C@H](n2ccc3c(N4CCCC4)ncnc32)O1	2	x	x	x	x	x	x	x
COc1cc(Cl)ccc1OCc1cc(C(=O)N2CCCCCCC2)no1	4	x	84*	x	-7	3	5	8
Cc1cc[n+](-c2[nH]c(=O)sc2/C=N/N=C(\[O-])CCn2c3ccccc3c3ccccc32)cc1	9	x	49*	34	22	27	19	50*
COc1ccccc1NC(=O)CC(NC1CCCCC1)C(=O)O (configuration not stated)	-6	0	62*	-5	-1	0	-16	-18
N#C/C(=C\c1ccc(F)cc1F)S(=O)(=O)c1ccccn1	-13	0	6	-22	-2	4	x	x
CN(C(=O)c1cccc(NC(=O)Cc2ccc(NC(=O)C3CCCN(S(=O)(=O)c4cccc([N+](=O)[O-])c4)C3)cc2)c1)C1CCC1 (configuration not stated)	-10	x	x	x	x	x	x	x
